Results: article PMC4336329 (PLoS ONE, 2015)
About 14,000 (4.5%) of roughly 310,000 compounds showed an effect of 50% or more. Effects have a minus sign here. Only a selection was taken, and strong results are over-represented in it overall.

target: human ether-à-go-go-related gene (hERG) potassium channel (human, UniProt Q12809); assay: primary screen, population patch clamp on CHO cells stably expressing hERG; higher = less effect of the substance
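Also: peak tail current of the secondary pulse compared with the same well before compound.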

Sequence of human ether-à-go-go-related gene (hERG) potassium channel (Q12809 whole entry, looked up): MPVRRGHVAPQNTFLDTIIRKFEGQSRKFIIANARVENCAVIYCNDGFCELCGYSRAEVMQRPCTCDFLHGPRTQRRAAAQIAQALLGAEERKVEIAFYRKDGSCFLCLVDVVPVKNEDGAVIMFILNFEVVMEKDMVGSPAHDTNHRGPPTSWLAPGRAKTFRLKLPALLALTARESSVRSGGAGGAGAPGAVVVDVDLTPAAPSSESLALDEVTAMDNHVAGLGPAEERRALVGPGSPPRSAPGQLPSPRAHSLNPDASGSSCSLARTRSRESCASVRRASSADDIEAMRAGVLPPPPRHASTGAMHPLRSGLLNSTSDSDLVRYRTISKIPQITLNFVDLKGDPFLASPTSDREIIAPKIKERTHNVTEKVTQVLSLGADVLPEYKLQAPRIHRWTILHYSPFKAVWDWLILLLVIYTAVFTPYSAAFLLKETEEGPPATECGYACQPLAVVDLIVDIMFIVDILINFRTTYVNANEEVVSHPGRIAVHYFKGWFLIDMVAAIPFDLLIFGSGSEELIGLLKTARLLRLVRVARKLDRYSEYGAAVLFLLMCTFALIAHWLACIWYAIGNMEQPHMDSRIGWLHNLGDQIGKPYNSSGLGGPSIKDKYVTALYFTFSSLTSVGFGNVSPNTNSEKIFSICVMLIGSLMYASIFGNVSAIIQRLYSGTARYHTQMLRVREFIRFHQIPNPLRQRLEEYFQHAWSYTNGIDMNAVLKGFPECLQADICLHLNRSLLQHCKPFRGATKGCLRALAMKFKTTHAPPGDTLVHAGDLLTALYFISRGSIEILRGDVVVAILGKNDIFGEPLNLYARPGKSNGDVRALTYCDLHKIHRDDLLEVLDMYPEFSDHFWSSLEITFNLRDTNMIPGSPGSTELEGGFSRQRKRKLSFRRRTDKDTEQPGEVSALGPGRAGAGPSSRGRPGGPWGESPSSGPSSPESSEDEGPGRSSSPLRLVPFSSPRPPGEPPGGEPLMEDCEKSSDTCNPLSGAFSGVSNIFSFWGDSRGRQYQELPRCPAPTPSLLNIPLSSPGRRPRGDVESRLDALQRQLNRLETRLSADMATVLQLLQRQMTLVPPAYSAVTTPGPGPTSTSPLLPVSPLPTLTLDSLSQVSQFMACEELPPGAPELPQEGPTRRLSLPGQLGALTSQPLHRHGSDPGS

Row | SMILES | hERG current change (%, negative = inhibition) at 10uM
1 | CCOC(=O)c1ccc(NC(=O)NCCc2cnc[nH]2)cc1 | 4.44%
2 | Cc1ccccc1NC(=O)CSc1nnc(Cc2cccn2C)n1-c1ccc(F)cc1 | -0.084%
3 | Cc1nn(C)cc1C(=O)NNC(=S)Nc1ccc(Cl)cc1 | 12.6%
4 | CCn1cc(C(=O)O)c(=O)c2cc(F)c(N3CCN(S(=O)(=O)c4ccc(NC(=O)OC)cc4)CC3)cc21 | 21.8%
5 | COc1ccc(CCNC(=S)NC(=O)c2cccc(Cl)c2)cc1OC | 1.73%
6 | CCN1C(C(=O)c2ccccc2)=C(Nc2ccccc2C)c2ccccc2S1(=O)=O | -4.84%
7 | CC1CCN(C(=O)c2ccccc2NS(=O)(=O)c2ccccc2)CC1 | 8.52%
8 | O=C(NCc1nc2ccccc2[nH]1)C1=C[C@H](c2ccc(Br)cc2)C[C@H](OCc2ccc(CO)cc2)O1 | 3.89%
9 | O=C(CN1CCN(S(=O)(=O)N2CCCCCC2)CC1)Nc1cc(Cl)ccc1Cl | 7.48%
10 | CCOCCCN(C)C1CCN(C(=O)c2oc3ccccc3c2NC(=O)COc2ccc(F)cc2)CC1 | -80.1%
11 | O=C(NCC1CCCN(Cc2cccc(OCCO)c2)C1)c1ccc(F)cc1 (centres unmarked) | -16.3%
12 | O=C(c1cccs1)N1CCN(Cc2ccc3c(c2)OCO3)CC1 | -15.7%
13 | CSc1ccc(CNc2cccc3ccccc23)cc1 | 2.23%
14 | N#Cc1cccc(NC(=O)CN2C(=O)NC(Cc3ccccc3)C2=O)c1 (centres unmarked) | 2.91%
15 | N/C(Cc1ccc([N+](=O)[O-])cc1)=N\OC(=O)c1ccco1 | -26.8%
16 | COc1ccc(-c2ccoc2)cc1[C@H]1[C@H]2C=CC[C@@H](C)[C@@H]2C(=O)N1Cc1ccccc1 | 1.85%
17 | CCN(CC)CCCn1c2c(c(SCC(=O)Nc3ccccc3Cl)nc1=O)CCC2 | -55.4%
18 | CCOC(=O)N1CCN(c2ncnc3scc(-c4ccccc4)c23)CC1 | -32.6%
19 | COC(=O)c1ccc(N2CCN(CC(=O)c3ccc(-c4ccccc4)cc3)CC2)c([N+](=O)[O-])c1 | 8.75%
20 | Cc1cc2sc3ccccc3c(=O)c2c(C)c1O | 21.6%
21 | O=C(COC(=O)CSc1ccc([N+](=O)[O-])cc1)NCC1CCCO1 (centres unmarked) | 12.3%
22 | O=C(O)C(=O)O.c1ccc(COc2ccc(OCCCCN3CCCC3)cc2)cc1 | -64%

Row | SMILES | hERG current change (%, negative = inhibition) at 10uM
23 | CC(=O)Nc1ccc(NC(=O)c2ccc(-c3ccc([N+](=O)[O-])cc3)o2)cc1 | -14.5%
24 | CC1CC(C)CN(CCCNC(=O)CCC(=O)N2CC(C)Oc3ccccc32)C1 (centres unmarked) | -32.2%
25 | COc1cccc(N2C(=O)CC(N3CCc4ccccc4C3)C2=O)c1 (centres unmarked) | 13.1%
26 | CCN(CC)S(=O)(=O)c1ccc(Oc2ccccc2OC)cc1 | -65.3%
27 | CC(C)C[C@@H](CO)N1CCN(Cc2ccccc2)CCC1=O | 6.02%
28 | CC(=O)N1CCc2cc(S(=O)(=O)NCCC(=O)NC3CCCc4ccccc43)ccc21 (centres unmarked) | 2.54%
29 | C/C(CC(=O)NCc1ccc(Cl)cc1)=N\NC(=O)COc1ccc(C)cc1Br | -33.1%
30 | O=C(C1CCCC1)N1CCN(S(=O)(=O)c2ccc(F)cc2)CC1 | 15.9%
31 | Cc1cc(/C=C(\C#N)C(=O)NCc2ccco2)c(C)n1-c1cccnc1 | -23.2%
32 | O=C(CC12CC3CC(CC(C3)C1)C2)N1CCCOC1 | -3.81%
33 | COc1cc(/C=N/NC(=O)c2ccc(O)cc2)ccc1OCC(=O)Nc1cccc([N+](=O)[O-])c1 | 10.3%
34 | O=C(O)c1ccc(-c2nnn(Cc3ccccc3F)n2)cc1 | 58.7%
35 | O=C(NCCc1cccc(Cl)c1)c1cccc([N+](=O)[O-])c1 | -15.7%
36 | COc1ccc(CC2(CO)CCN(Cc3cnc(-c4ccccc4C)nc3)CC2)cc1 | -20.6%
37 | CCc1ccc(NC(=S)NC2CC3CCCC(C2)N3Cc2ccccc2)cc1 (centres unmarked) | -70.9%
38 | COC(=O)C1(Cc2cc(-c3ccc(Cl)cc3)no2)CCN(C(=O)OC(C)(C)C)CC1 | -22.8%
39 | COc1ccc(CCC(=O)N2CCCc3ccccc32)cc1 | 6.02%
40 | Cc1cc(C)c(C)c(S(=O)(=O)NCC(=O)N2CCCC2)c1C | 7.49%
41 | Cc1ccccc1Cn1cc(S(=O)(=O)c2ccc(C(C)C)cc2)c(=O)c2cc3c(cc21)OCO3 | -20.2%
42 | O=C(COc1ccc(C(=O)c2ccccc2)cc1)NC1CCCCCC1 | -21.9%
43 | CCCc1c(O)nc(SCC(=O)O)[nH]c1=O | 67.7%
44 | CC1(C)Cc2cccc(OCC(=O)N3CCN(c4ccc([N+](=O)[O-])cc4)CC3)c2O1 | -70.3%

Row | SMILES | hERG current change (%, negative = inhibition) at 10uM
45 | CN(C)c1ccc(/C=N/NC(=O)CCCO)cc1 | 24.4%
46 | COc1cccc(N(CC(=O)NCc2ccco2)C(=O)CCC(=O)Nc2nccs2)c1 | 1.6%
47 | CC(C)c1nnc(NC(=O)c2cnccn2)s1 | 16.2%
48 | CCc1ccc(OCC2NCCc3cc(OC)c(OC)cc32)cc1 (centres unmarked) | -45.2%
49 | O=C(c1cccc(F)c1)N1CCC2(CC1)NCCc1[nH]cnc12 | 6.92%
50 | CC1(C)CC(N2CCCC2)=CC(=[N+]2CCCC2)C1.[I-] | -12.1%
51 | COc1ccc(/C=N/n2cnc3c([nH]c4ccc(C)cc43)c2=O)cc1CN1CCCC1 | -63.2%
52 | O=S(=O)(Nc1ccc2c(c1)OCCO2)c1cnc[nH]1 | 7.8%
53 | Cc1ccc(NC(=O)CSc2nc(N)cc(N)n2)cc1S(=O)(=O)N1CCOCC1 | 7.71%
54 | CC(C)CNC(=O)c1ccccc1SCC(=O)NC12CC3CC(CC(C3)C1)C2 | -5.62%
55 | COc1cccc(C=O)c1OCCN1C(=O)c2ccccc2C1=O | 4%
56 | COc1cc(C)ccc1OCCOCCOc1ccc(C)cc1[N+](=O)[O-] | -36.1%
57 | COc1cccc(NC(=O)CSc2nc3ccccc3c(=O)n2CCCC(=O)N2CCCC2)c1 | -67.3%
58 | Nc1ccccc1SCC1CSc2nc3ccccc3c(=O)n21 (centres unmarked) | -45.2%
59 | C#Cc1ccc(CN2CCC(C(=O)Nc3ccc(Oc4ccccc4)nc3)CC2)cc1 | -72.3%
60 | CN(CC1CCCN(CCc2cccc(C(F)(F)F)c2)C1)C(=O)c1ccco1 (centres unmarked) | -69.2%
61 | CN1CCN(C(=O)c2cc([N+](=O)[O-])cc([N+](=O)[O-])c2)CC1 | 16.7%
62 | Cc1ccc2[nH]c3c(c2c1)SC(C)(C)CC3=O | 3.75%
63 | O=C(NCCCn1ccnc1)c1noc2c1CCc1ccccc1-2 | -45.9%
64 | COc1ccc(/C=N/N2CCN(Cc3ccccc3)CC2)cc1 | -2.63%
65 | C#CC[N+](C)(C)CCCCCCCCC.[Br-] | -54.9%
66 | CCN1CCN(Cc2ccc(NC(=O)Nc3ccccc3Cl)cc2)CC1 | -22.8%

Row | SMILES | hERG current change (%, negative = inhibition) at 10uM
67 | CC(C)NC(=O)C(=O)NCCN1CCN(S(=O)(=O)c2ccc(Cl)cc2)CC1 | -33.3%
68 | Clc1ccc(-n2cccc2CN2CCc3c([nH]c4ccccc34)C2c2ccccn2)nc1 (centres unmarked) | -77%
69 | Nn1c(Cc2ccccc2F)nnc1SCCOc1ccc(Cl)cc1 | -14.1%
70 | COc1ccc(-c2nc(-c3ccccc3)ncc2S(C)(=O)=O)cc1 | 13%
71 | Cc1ccc(S(=O)(=O)N2CCN(c3ccccn3)CC2)cc1 | 4.96%
72 | CNC(=O)COC(=O)c1ccccc1NC(=O)c1ccco1 | -52.1%
73 | NC(=O)c1ccsc1NC(=O)COC(=O)C1=NNC(=O)CC1 | 8.28%
74 | Cc1nc2ccccn2c(=O)c1CCN1CCC(C(=O)c2ccc(F)cc2)CC1 | -73.3%
75 | Cn1cncc1C#Cc1c(C=O)n(C)c2ccccc12 | 19.8%
76 | O=C(CNC(=O)c1ccccc1Cl)NC1CCN(Cc2ccccc2)CC1 | 13.1%
77 | COc1cccc(CN2CCN(Cc3c(C)nn(C(C)C)c3C)CC2CCO)c1 (centres unmarked) | -2.68%
78 | N#C/C(=C/c1cccc(O)c1)C(=O)NCc1ccc(Cl)cc1 | 31%
79 | O=C(CSc1nc(-c2ccccc2)cs1)N1CCN(C(=O)c2ccco2)CC1 | -60.6%
80 | O=C(Nc1ncc(Cc2ccccc2)s1)C1COc2ccccc2O1 (centres unmarked) | -0.581%
81 | Cc1nc2cc(NC(=O)N3CCCC3)ccc2n1C | -1.21%
82 | Cc1ccc(CSC2=Nc3ccccc3C3=NC(CC(=O)NCc4ccco4)C(=O)N23)cc1 (centres unmarked) | -51.8%
83 | CC(OC(=O)c1ccc(-n2cnnn2)cc1)C(=O)Nc1ccccc1F (centres unmarked) | -23.2%
84 | Cc1c(C(=O)Nc2ccc(F)cc2)sc2ncn(CC(=O)N3CCCCC3)c(=O)c12 | 1.43%
85 | O=C(Nc1ccc2nc(C3CC3)n(Cc3ccccc3)c(=O)c2c1)C1CC1 | -6.15%
86 | CCn1cc(C(=O)NCCCN(CC(C)C)CC(C)C)c(=O)c2cc(S(=O)(=O)N(C)C3CCCCC3)ccc21 | -69.6%
